Measurements from the supplement of paper PMC10981050.
Where “and” joins values, the source holds several entries; their conditions need not be identical. Identical values can stand only once. Counter-ions that a name gives are not always drawn.

Columns and labels:
Test in all cases: cell viability relative to vehicle control; higher = less cytotoxic
Conditions in all cases: 10 µM
K562 = tested on: K562
Summary of the method: (§1)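 Each screen used CRISPR-edited mutant and wild-type clones from four leukaemia lines. Compounds were acoustically dispensed at a single 10 µM dose, and CellTiter-Glo luminescence was read after 48 h with the supernatant first removed. Viability was analysed in Genedata Screener and given as percent of the on-plate vehicle control.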

MARIMO = tested on: MARIMO
Summary of the method: as §1

MOLM14 = tested on: MOLM14
Summary of the method: as §1

OCI-AML2 = tested on: OCI-AML2
Summary of the method: as §1

SMILES | cell viability (K562; SRSF2 genotype: SRSF2 P95H/wt) | cell viability (K562; SRSF2 genotype: SRSF2 wt/wt) | cell viability (MARIMO; SRSF2 genotype: SRSF2 P95H/wt) | cell viability (MARIMO; SRSF2 genotype: SRSF2 wt/wt) | cell viability (MOLM14; SRSF2 genotype: SRSF2 P95H/wt) | cell viability (MOLM14; SRSF2 genotype: SRSF2 wt/wt) | cell viability (OCI-AML2; SRSF2 genotype: P95H/wt) | cell viability (OCI-AML2; SRSF2 genotype: wt/wt)
CC12CCC(CC1=O)C2(C)C (stereo not drawn) [(+)-Camphor] | 94.2% and 102% | 101% | 96.2% | 99.9% | 99.3% | 99.8% | 103% | 92.2%
Cc1onc(-c2c(F)cccc2Cl)c1C(=O)N[C@@H]1C(=O)N2[C@@H]1SC(C)(C)[C@@H]2C(=O)O [Flucloxacillin sodium] | 96.6% and 89.9% | 94.3% | 100% | 108% | 95.6% | 96.5% | 99.6% | 107%
C[C@@H](CN1CC(=O)NC(=O)C1)N1CC(=O)NC(=O)C1 [Dexrazoxane] | 113% and 103% | 110% | 88.2% | 96.9% | 89.8% | 97.9% | 96.8% | 99.9%
C#Cc1cccc(Nc2ncnc3cc4c(cc23)OCCOCCOCCO4)c1 [Icotinib] | 96.1% and 94% | 94.2% | 92.4% | 98.3% | 92.3% | 98.4% | 94.9% | 94.5%
CO[C@@H]1[C@H](OC(=O)/C=C/C=C/C=C/C=C/C(=O)O)CC[C@]2(CO2)[C@H]1[C@@]1(C)O[C@@H]1CC=C(C)C [Fumagillin] | 77.1% and 77.5% | 72.3% | 51.5% | 69.4% | 50.9% | 50.5% | 72.4% | 63%
CC[C@@H](N)CNc1ccnc(-c2cc(-c3cnn(C)c3)ccc2O)n1 | 5.05% and 8.35% | 7.08% | 2.69% | 1.1% | 0.8% | 0.44% | 1.45% | 10.8%
C[N+](C)(C)CC(O)CC(=O)[O-] (racemic) [DL-Carnitine hydrochloride] | 101% and 105% | 98.8% | 98.4% | 106% | 98.1% | 103% | 102% | 101%
O=C(Nc1ccccc1Br)N[C@@H]1CCN(c2ccc(C(F)(F)F)cn2)C1 | 88.5% and 90.8% | 91.5% | 89.3% | 101% | 98.5% | 99.3% | 78.4% | 89.7%
CC1Cc2ccccc2N1NC(=O)c1ccc(Cl)c(S(N)(=O)=O)c1 (stereo not given) [Indapamide (Lozol)] | 108% and 105% | 103% | 106% | 105% | 106% | 106% | 114% | 104%
C[C@@H]1CN(CC(=O)Nc2ccc3c(c2)Cc2cccc(-c4cc(=O)cc(N5CCOCC5)o4)c2S3)C[C@H](C)O1 | 98.9% and 102% | 99.1% | 82.9% | 86.9% | 56.9% | 55.8% | 51.3% | 64.2%
